In PubChem BioAssay (EPA / NIEHS):
Calls of active or inactive are those of the source. The calls were made as follows: active = hit-call score of the fitted dose curve at least 0.9, where 1 is the maximum; inactive = score below 0.9.

read-out: Signal transducer and activator of transcription 3 (Homo sapiens) (UniProt P40763); experiment: LTEA_HepaRG_STAT3: Life Technologies and Expression Analysis (LTEA) Assay for Signal transducer and activator of transcription (STAT3) using HepaRG (AID 2283529); details: mRNA level, 48 h; actives raise or lower the signal
Description: LTEA_HepaRG is a cell based, multiplexed-readout assay that uses HepaRG, a human liver cell line, with measurements taken at 48 hours after chemical dosing on a 96-well plate.LTEA_HepaRG_STAT3 is one of 102 assay component(s) measured in the LTEA HepaRG cell culture assay. It is a marker of Cell proliferation, survival, death.Data from the assay component LTEA_HepaRG_STAT3 was analyzed into 1 endpoint. This assay endpoint, LTEA_HepaRG_STAT3, was analyzed with bidirectional fitting relative to DMSO as the negative control and baseline of activity. Using a type of inducible reporter, measures of mRNA induction for gain or loss-of-signal activity can be used to understand regulation of transcription factor activity. To generalize the intended target to other relatable targets, this assay endpoint is annotated to the dna binding intended target family, where the subfamily is stat protein.
A total of 1060 chemcials from the ToxCast library were tested in eight-point concentration-response experiments. Cell culture and cytotoxicity assays were conducted at Thermo Fisher Scientific's Custom Services facility (Madison, WI). A single lot of human HepaRG cells (Thermo Fisher Scientific, Frederick, MD) was used for the cell culture experiments. 96-well format collagen type I coated plates of human HepaRG cells were prepared using established methods. Briefly, cryopreserved HepaRG cells were thawed, plated at a density of approximately 100,000 cells/well in HepaRG Thaw, Plate, and General Purpose media (HPRG770, Thermo Fisher Scientific), and incubated for 48 hours. 0.5% DMSO was selected as vehicle control to balance the requisite need of DMSO in HepaRG cultures to maintain differentiation (for example, baseline metabolism, proportions of hepatocytes vs. cholangiocytes), while enabling further hepatic receptor pathway activation (for example, PXR and CAR) in response to chemical exposure. 48 hours after plating, the culture medium was replaced with HepaRG Serum-Free Incudtion Media. Cells were exposed to each test chemical in duplicate and maintained in CO2 incubators for another 48 hours. Chemical plates were thawed to room temperature and 200x concentrations of treatment groups were prepared. 8-point conentration-reponse curves were made with the highest exposure at 100 uM, followed by half-log dilutions, all in 0.5% DMSO. Each test plate contained variouse controls, induction positive controls (1mM phenobarbital), cytotoxicity positive controls ([…] aflatoxin B1), vehicle controls (0.5% DMSO), and total lysis controls (0.5% DMSO). Cell morphology images were taken using an Essen IncuCyte FLR automated microscope, with six 96-well plates imaged in about 24 minutes. Images were captured and exported and JPEG files. Spent culture media was transfered to black-well plates for the LDH assay, and remaining media was sorted at -80 C for later use. Cells were treated with RLT buffer and frozen until shipped for gene expression analysis. Total RNA was isolated from the cell suspension in 75 uL of Buffer RLT (Qiagen, Germantown, MD 20874) by Quintiles/Expression Analysis (Durham, NC) using a custom isolation procedure. Total RNA from each plate well was transferred to a preamplification plate. Fluidigm's 96.96 Dynamic ArrayTM (Fluidigm, Amsterdam, the Netherlands) technology was used for gene expression analyses by quantitative reverse transcription polymerase chain reaction (qRT-PCR, performed by Quintiles/Expression Analysis, Durham, NC)89. Standard TaqManTM Assays (Applied Biosystems/ThermoFisher Scientific, Foster City, CA) were used to assess the expression of 93 genes selected based on their selectivity and sensitivity to important hepatic receptors known to be modulated by environmental chemicals; importance in human hepatocyte functionality; and hepatotoxicity. […]

Sequence of Signal transducer and activator of transcription 3 (Homo sapiens) (P40763 whole entry, looked up): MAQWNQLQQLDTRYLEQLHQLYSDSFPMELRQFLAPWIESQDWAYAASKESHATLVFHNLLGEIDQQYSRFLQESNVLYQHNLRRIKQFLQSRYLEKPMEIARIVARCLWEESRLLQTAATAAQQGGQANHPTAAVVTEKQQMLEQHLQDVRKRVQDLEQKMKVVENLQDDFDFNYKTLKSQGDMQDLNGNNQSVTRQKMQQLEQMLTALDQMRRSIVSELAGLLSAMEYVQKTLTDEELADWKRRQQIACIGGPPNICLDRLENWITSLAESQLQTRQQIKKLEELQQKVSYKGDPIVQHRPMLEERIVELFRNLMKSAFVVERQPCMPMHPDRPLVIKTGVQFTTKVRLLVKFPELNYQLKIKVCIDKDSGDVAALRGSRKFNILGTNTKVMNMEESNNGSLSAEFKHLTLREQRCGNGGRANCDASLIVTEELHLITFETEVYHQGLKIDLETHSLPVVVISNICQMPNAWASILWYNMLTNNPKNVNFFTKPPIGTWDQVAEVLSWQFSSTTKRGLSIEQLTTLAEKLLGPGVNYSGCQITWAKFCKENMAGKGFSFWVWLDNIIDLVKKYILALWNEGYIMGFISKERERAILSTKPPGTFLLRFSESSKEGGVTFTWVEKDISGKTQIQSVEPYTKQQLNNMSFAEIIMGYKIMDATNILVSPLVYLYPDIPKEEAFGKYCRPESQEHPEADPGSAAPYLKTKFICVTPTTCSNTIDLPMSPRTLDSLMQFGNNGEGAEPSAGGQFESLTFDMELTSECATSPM

Structure (SMILES)	outcome	AC50
Oc1cccc(O)c1	inactive	
Cc1oc(-c2ccccc2)nc1CCOc1ccc(C[C@H](Nc2ccccc2C(=O)c2ccccc2)C(=O)O)cc1		21.2 µM (active)
Nc1cccc2c(N)cccc12	inactive	
CCCCCCCCOC(=O)CCCCCCCCC(=O)OCCCCCCCC	inactive	
CCC(C)(C)C1CCC(O)CC1 (stereo not given)	inactive	
O=C(OCCOCCOC(=O)c1ccccc1)c1ccccc1	inactive	
Cc1cc(C)c(O)c(C)c1	inactive	
O=C(O)Cc1cc(I)c(Oc2cc(I)c(O)c(I)c2)c(I)c1	inactive	
CCOC(=O)CC(O)(CC(=O)OCC)C(=O)OCC	inactive	
CC(=O)NC1(c2cccc(F)c2)CCN(CC[C@@]2(c3ccc(Cl)c(Cl)c3)CN(c3ccccc3)C(=O)CO2)CC1	inactive	
c1ccc2c(c1)Cc1ccccc1-2	inactive	
C[C@@H]1C[C@H]2[C@@H]3CCC4=CC(=O)C=C[C@]4(C)[C@@]3(F)[C@@H](O)C[C@]2(C)[C@@]1(O)C(=O)COP(=O)(O)O	inactive	
OC1CCC(C2CCCCC2)CC1 (stereo not given)	inactive	
COC(=O)CCCCC(=O)OC	inactive	
OC1CCCCC1	inactive	
CC(=O)CC(C)(C)O	inactive	
CC(C)(C)c1ccc(O)c(C(C)(C)C)c1		9.92 µM (active)
CCCCC(CC)COC(=O)CCCCC(=O)OCc1ccccc1 (stereo not given)	inactive	
Oc1cc2ccccc2c2ccccc12	inactive	
O=c1c(-c2ccc(O)cc2)coc2cc(O)ccc12	inactive	

Structure (SMILES)	outcome	AC50
ClC1=C(Cl)C(Cl)(Cl)C(Cl)=C1Cl	inactive	
OCCC(F)(F)C(F)(F)C(F)(F)C(F)(F)C(F)(F)C(F)(F)F	inactive	
CC1=C(/C=C/C(C)=C/C=C/C(C)=C/C(=O)O)C(C)(C)CCC1	inactive	
CN1CCC[C@H]1c1cccnc1	inactive	
CN1CCN(c2ccccc2/C=C2\SCCN(c3ccc(Cl)c(Cl)c3)C2=O)CC1	inactive	
C=C(C)C(=O)OCCC(F)(F)C(F)(F)C(F)(F)C(F)(F)C(F)(F)C(F)(F)F	inactive	
COCC(C)OCC(C)O (stereo not given)	inactive	
CCCCC(CC)COC(=O)CCCCC(=O)OCC(CC)CCCC (stereo not given)	inactive	
CCCCOCCO	inactive	
NC(=O)N(O)[C@@H]1C=C[C@H](Oc2cccc(Oc3ccc(F)cc3)c2)C1	inactive	
CCC(=C(c1ccc(O)cc1)c1ccc(OCCN(C)C)cc1)c1ccccc1	inactive	
CC(O)CO (stereo not given)	inactive	
CC[C@H](C)[C@@H](C(=O)O)n1sc2ccccc2c1=O	inactive	
Cc1cc(CCN2CCN(c3nsc4ccccc34)CC2)cc2c1NC(=O)CC2(C)C	inactive	
C#C[C@]1(O)CC[C@H]2[C@@H]3CCC4=CC(=O)CC[C@@H]4[C@H]3CC[C@@]21C	inactive	
CN(C)C=O	inactive	
CCCCCCCC(=O)O	inactive	
CC(C)(C)c1cccc(C(C)(C)C)c1O	inactive	
CCc1ccc(CCOc2ccc(CC3SC(=O)NC3=O)cc2)nc1 (stereo not given)	inactive	
N#C[C@@H]1CC(F)(F)CN1C(=O)CNC1CC2CCC(C1)N2c1ncccn1 (stereo not given in full)		12.5 µM (active)
